Bioassay records (PubChem)
In the library only some 1.4% were active in any assay of this set; here they are far more common.
Wee1 degr inh: human Wee1 degradation inhibition, primary screen; HeLa Luc-Wee1K328M stability, luciferase luminescence; 100% = proteasome inhibitor MG132 effect; reporter increase, % at 5 µM; hit rate 1.2% among 220,000; AID 1321;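 active = activation above the mean of all tested compounds plus 3 SD, set per screening run, cut at about 8.8% in these data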;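 also: cells exposed to compound for 20 h before luminescence read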
Bcl-2 Bim block: human Bim-Bcl-2 interaction inhibition. Bead-based flow cytometry, Bim peptide-Bcl-2 binding. hit rate 0.06% among 190,000. inhibition, % at 10 µM; in the data active = inhibition above about 40%
Bcl-B Bim block: human Bim-Bcl-B interaction inhibition | Q9HD36 | bead-based flow cytometry, Bim peptide-Bcl-B binding | inhibition, % at 10 µM | hit rate 0.073% among 190,000 | AID 951
Target sequence (Q9HD36 whole entry, looked up): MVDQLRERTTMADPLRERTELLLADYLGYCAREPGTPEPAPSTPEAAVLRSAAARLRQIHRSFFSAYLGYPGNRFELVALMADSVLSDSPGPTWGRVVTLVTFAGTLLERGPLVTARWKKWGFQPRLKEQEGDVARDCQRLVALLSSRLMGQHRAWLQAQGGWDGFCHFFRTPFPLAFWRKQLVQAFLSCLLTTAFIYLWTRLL
Bcl-XL Bim block: disrupts Bim peptide binding to human Bcl-XL; Q07817; bead flow cytometry, fluorescence; inhibition, % at 10 µM; hit rate 0.04% among 190,000
Target sequence (Q07817 whole entry, looked up): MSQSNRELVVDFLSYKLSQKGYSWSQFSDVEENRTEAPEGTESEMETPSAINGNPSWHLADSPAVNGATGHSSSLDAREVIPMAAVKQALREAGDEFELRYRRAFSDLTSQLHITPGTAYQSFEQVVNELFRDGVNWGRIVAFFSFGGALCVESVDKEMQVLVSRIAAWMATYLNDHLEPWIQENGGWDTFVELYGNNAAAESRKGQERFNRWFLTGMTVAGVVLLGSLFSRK
Bcl-W Bim block: disrupts Bim peptide binding to human Bcl-W. Q92843. bead-based flow cytometry. inhibition, % at 10 µM. hit rate 0.02% among 190,000. AID 952;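 also: higher means less fluorescent Bim peptide bound to Bcl-W beads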
Target sequence (Q92843 whole entry, looked up): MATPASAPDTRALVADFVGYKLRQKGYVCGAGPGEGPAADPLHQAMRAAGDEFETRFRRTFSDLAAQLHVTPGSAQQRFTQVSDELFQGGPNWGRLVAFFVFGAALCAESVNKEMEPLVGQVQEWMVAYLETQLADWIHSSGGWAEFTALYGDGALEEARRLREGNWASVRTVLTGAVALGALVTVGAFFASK
Bim-Bfl-1: inhibitors of Bim-Bfl-1 interaction, human | Bead-based flow cytometry, Bim-Bfl-1 binding inhibition | inhibition, % at 10 µM | hit rate 0.12% among 190,000 | AID 1008
Numbers stand for hits; i = inactive; nt = no result given. Rule as the data show it, unless noted: active = inhibition above about 40%.

SMILES | Wee1 degr inh | Bcl-2 Bim block | Bcl-B Bim block | Bcl-XL Bim block | Bcl-W Bim block | Bim-Bfl-1
COC(=O)c1cc(NC(=O)c2cccc([N+](=O)[O-])c2C)ccc1Cl | i | i | i | i | i | i
Cc1ccc(S(=O)(=O)N2CCC(C(=O)OCc3ccc([N+](=O)[O-])cc3)CC2)cc1 | i | i | i | i | i | i
CCN1c2ccccc2-c2nc3ccccc3n2C1c1cccs1 (stereo not drawn) | i | i | i | i | i | i
Cc1cc(S(=O)(=O)Nc2cc(C)c(O)c(C)c2)c(C)s1 | i | i | i | i | i | i
CCSc1nc(C)c(C(C)=O)cc1C#N | i | i | i | i | i | i
Cc1cc(NC(=O)Nc2cccc(C)c2C)no1 | i | i | i | i | i | i
Cc1cc(C)nc(NC(=O)Cc2ccc(Br)cc2)n1 | i | i | i | i | i | i
Cc1ccc(S(=O)(=O)/N=C2/C=C(Sc3ncn[nH]3)C(=O)c3ccccc32)c(C)c1 | i | i | i | i | i | 69.0
Fc1ccc(-c2nc(-c3cnccn3)no2)c(Cl)c1 | 9.4 | nt | nt | nt | nt | nt
COc1ccccc1Cc1nc(-c2cccnc2)no1 | i | nt | nt | nt | nt | nt
COc1c(F)c(F)c(C(=O)Nc2ccccc2N2CCN(C(=O)C(C)C)CC2)c(F)c1F | i | 83.0 | nt | i | i | nt
COC(=O)c1ccc(NS(=O)(=O)N(C)C)cc1 | i | i | i | i | i | i
CCC(CC)C(=O)Nc1cccc(SC)c1 | i | i | i | i | i | i
Cc1nn(C)cc1C(C(=O)NC1CCCCC1)N(Cc1ccc(F)cc1)C(=O)c1cnccn1 (stereo not drawn) | i | i | i | i | i | i
CCn1c(C)nc2cc(C(=O)N/N=C/c3ccc(O)c(O)c3O)ccc21 | i | i | i | i | i | 52
O=C(O)CSCCOc1ccc(OCCSCC(=O)O)cc1 | 10.2 | i | i | i | i | i
Cc1cccc(Cc2cnc(N3C(=N)SC(C)C3=O)s2)c1 (stereo not drawn) | 9.6 | i | i | i | i | i
CC(=O)NC1=NN(C(C)=O)C(c2ccc(F)cc2)S1 (stereo not drawn) | i | i | i | i | i | i
O=C(CS(=O)(=O)Cc1ccccc1)Nc1ccc2c(c1)OCO2 | 11 | i | i | i | i | i
O=C(Nc1ccc2nc(-c3ccco3)c(-c3ccco3)nc2c1)N1CCCCCC1 | i | i | i | i | i | 54
CC(C)(C)c1ccc(NC(=O)COC(=O)CCN2C(=O)c3cccc([N+](=O)[O-])c3C2=O)cc1 | 17 | i | i | i | i | i
COc1cc2c3c(c1OC)C1(C=CC(=NO)C=C1)CC3N(C(C)=O)CC2 (stereo not drawn) | 10 | i | i | i | i | i
c1ccc(CNc2ncnc3c2oc2ccccc23)nc1 | 10.3 | i | i | i | i | i
COc1ccc(Br)cc1CNC(=O)CCN1C(=O)COc2ccccc21 | 11 | i | i | i | i | i
CC(C)(C)C1CCC(=NNC(=O)c2cc3c(s2)CCCC3)CC1 (stereo not drawn) | i | i | i | 43.0 | 41.0 | 44.0
SMILES | Wee1 degr inh | Bcl-2 Bim block | Bcl-B Bim block | Bcl-XL Bim block | Bcl-W Bim block | Bim-Bfl-1
COc1cc(C2Nc3cccc4cccc(c34)N2)cc(OC)c1O | i | i | i | i | 42.0 | 57.0
O=C(NC(=S)Nc1cccc2ncccc12)c1ccco1 | i | i | i | i | i | i
CC(=O)Nc1cccc(C(=O)Nc2ccccc2N2CCOCC2)c1 | 9.0 | i | i | i | i | i
COC(=O)c1cc(C(=O)Nc2ccc(Cl)cn2)cc([N+](=O)[O-])c1 | 9.0 | i | i | i | i | i
C/C(N)=C(/C#N)C(=O)COC(=O)CNC(=O)c1ccc(Cl)cc1Cl | i | i | i | i | i | i
COc1ccc(NC(=O)Nc2ccc(C(=O)N3CCOCC3)cc2)c(OC)c1 | i | i | i | i | i | i
CCOC(=O)c1sc(-c2ccc(OC)cc2)cc1N | 10.6 | i | i | i | i | i
CCOC(=O)N1CCN(CC(=O)Nc2ccc(OC)cc2)CC1 | i | i | i | i | i | i
Fc1ccc(NC(=S)Nc2cccnc2)c(F)c1F | 9.5 | i | i | i | i | i
COc1ccc(CCNC(=O)CSc2nnc(Cc3cccn3C)n2C)cc1OC | i | i | i | i | i | i
CC(C)N(CCO)C(=O)CCc1nnc(Cc2cccc(C(F)(F)F)c2)o1 | i | i | i | i | i | i
O=C(Cc1ccccc1)Nc1ccccc1C(=O)N1CCCCCC1 | i | i | i | i | i | i
O=C(NCCc1ccccc1)c1ccccc1F | i | i | i | i | i | i
COC(=O)c1ccc(NC(=O)CCNS(=O)(=O)c2cccc3nonc23)cc1 | 9.1 | i | i | i | i | i
Cc1nc2ncccn2c1-c1csc(Nc2ccccc2)n1 | i | i | i | 44.0 | i | i
CCN1CCN(S(=O)(=O)c2cc(C(=O)O)ccc2Cl)CC1 | 9.6 | nt | nt | nt | nt | nt
CC(=O)NC1CC2CCCC(C1)N2S(=O)(=O)c1ccccc1 (stereo not drawn) | i | i | i | i | i | i
CC(C)NC(=O)c1cc2c(s1)CCCC2 | 8.9 | i | i | i | i | i
COc1cccc(NC(=O)C(=S)NC2CCCCC2)c1 | 9.7 | i | i | i | i | i
CN(C)c1ccc(C2N(C(=O)N3CCOCC3)CCN2S(=O)(=O)c2ccccc2)cc1 (stereo not drawn) | i | i | i | i | i | i
O=C(CCNC(=O)Cn1ccc2ccccc2c1=O)NCc1ccccn1 | i | i | i | i | i | i
CC(=O)c1ccc(NC(=O)c2noc3c2CCC3)cc1 | 10 | i | i | i | i | i
O=C(COC(=O)CCCN=C1NS(=O)(=O)c2ccccc21)NC(=O)NC1CCCC1 | i | 97.0 | 105.0 | 105.0 | 72.0 | i
O=c1c(-c2nc3ccccc3s2)cccn1Cc1ccc(Cl)c(Cl)c1 | i | i | i | i | i | i
O=C(CN1CCCCCC1)Nc1ccc(S(=O)(=O)N2CCOCC2)cc1 | 9.6 | i | i | i | i | i
SMILES | Wee1 degr inh | Bcl-2 Bim block | Bcl-B Bim block | Bcl-XL Bim block | Bcl-W Bim block | Bim-Bfl-1
N#Cc1cc2c(nc1SCc1ccc(Cl)nc1)CCCCC2 | i | nt | nt | nt | nt | nt
CCn1c(Sc2ccc(N)cc2Cl)nc2ccccc21 | i | i | i | i | i | i
COc1cc(/C=C2\SC(=O)N(CCNC(=O)c3sc4cc(F)ccc4c3Cl)C2=O)cc(OC)c1OC | i | i | i | i | i | i
COc1cccc(C(C(=O)NC2CCCC2)N(CC2CCCO2)C(=O)Cc2cccs2)c1 (stereo not drawn) | i | i | i | i | i | i
O=C(O)CC(=O)Nc1ccc(Oc2ccc(C(F)(F)F)cn2)c(Cl)c1 | 9.2 | i | i | i | i | i
C=CCc1ccc2oc(C(=O)OCC)cc(=O)c2c1O | 10 | nt | nt | nt | nt | nt
CC(C)c1ccc2oc(=O)cc(CN3CCN(c4ccc(F)cc4)CC3)c2c1 | i | i | i | i | i | i
CCN1/C(=C\c2ccc3cc(C)ccc3[n+]2CC)Sc2cc(C)c(C)cc21 | i | i | i | i | i | i
O=c1cc(CSc2ccccc2)nc(-c2ccncc2)[nH]1 | i | i | i | i | i | i
O=C(NCCc1ccccc1)c1ccc2nc(-c3ccco3)c(-c3ccco3)nc2c1 | i | i | i | i | i | 45.0
O=C(/C=C/c1ccccc1)C1C(=O)c2ccccc2C1=O | 10 | i | i | i | i | i
CC1CCN(C2(O)C(=O)Nc3ccc(Br)cc32)CC1 (stereo not drawn) | i | 47 | 57 | 63 | i | i
COc1ccc(COC(=O)NNC(=O)c2ccccc2Cl)cc1 | i | 83 | 83 | i | i | 66
CC1CCCN(c2nc(N(C)c3ccccc3)nc(N)c2[N+](=O)[O-])C1 (stereo not drawn) | i | nt | nt | nt | nt | nt
